TDP-43 rescue: rescues yeast from TDP-43 toxicity; yeast TDP-43 toxicity rescue, BacTiter-Glo growth, 24 h; Potency, µM (doses to about 46.1 µM), actives largely listed as activators; hit rate 0.45% among 45,000; active = well fitted activation curve with a large enough effect; also: 0% is about no effect; nearly all actives have a fitted effect of over 55% in size
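TDP-43-expressing yeast, pregrown in raffinose, seeded at OD600 0.02 in galactose medium with compound for 24 hr at 30 deg C. Growth read by BacTiter-Glo luminescence, so rescue of toxicity appears as activation.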
* = called active by the depositor; i = inactive. The full list was thinned out, with hits kept by preference. Potency is read from the fitted curve at half-maximal effect.

SMILES	TDP-43 rescue
Cc1cc(C)c(C#N)c(SCC(O)COc2ccc(Br)cc2)n1 (stereo unspecified)	13µM*
CCOc1cc(/C=C2/C(=O)ON=C2C)ccc1OCc1ccccc1	i
O=C(O)C(NS(=O)(=O)c1ccc(F)cc1)c1ccccc1 (stereo unspecified)	i
O=C(Nc1ccccc1)c1ccccc1OCc1ccc(S(=O)(=O)N2CCOCC2)cc1	i
COc1ccc(CC(=O)Nc2nc(-c3ccc(OC)c(OC)c3)cs2)cc1OC	i
CC(=O)N1CCN(c2ccc(NC(=O)c3cccc(Cl)c3)cc2)CC1	i
CSc1ccccc1C(=O)Nc1ccc2c(c1)CCC2	i
Cc1cc(C)cc(OCC(=O)N(C)CC(=O)Nc2ccc(N3CCOCC3)cc2)c1	i
O=C(NC1CCCCC1)c1cc(N2C(=O)CCC2=O)ccc1Cl	i
CSCCC(=O)N1C(C)CCCC1C(=O)O (stereo unspecified)	i
COc1cc(OC)c(OC)cc1/C=C/c1cc(C(F)(F)F)[nH]c(=O)n1	i
CN(CC1COc2ccccc2O1)C(=O)CSc1nncs1 (stereo unspecified)	i
COc1cccc(/C=N/NC(=O)c2nc(-c3ccccc3)cc(-c3ccccc3)n2)c1O	13µM*
COc1ccc(/C=C2\SC(=S)N(N3CCOCC3)C2=O)c(OC)c1	i
CN(C)c1nc(Oc2ccc(/C=N/O)cc2)nc(N(C)C)n1	11µM*
Cc1cccc[n+]1CC(=O)c1ccc([N+](=O)[O-])cc1	i
O=S(=O)(c1ccccc1C(F)(F)F)N1CCN(c2ncnc3sccc23)CC1	11µM*
COC(=O)c1cc(OC)c(OC)cc1NC(=O)c1ccc(Br)o1	i
COc1cccc(OC)c1NC(=O)C1CCCN1C(=O)Nc1ccccc1F (stereo unspecified)	i
COC(=O)Cc1ccc2sc(-c3ccccc3)nc2c1	i
Cc1ccc2nc(COC(=O)CNC(=O)c3ccccc3)cn2c1	i
O=C(COC(=O)c1c2ccccc2cc2ccccc12)NCC(F)(F)F	22µM*
COc1ccc(-c2csc(NC(=S)NC(=O)c3cccs3)n2)cc1OC	i
S=c1[nH]cnc2scc(-c3ccc(Br)cc3)c12	i
CCOC(=O)c1sc(NC(=O)CC)nc1C	i
SMILES	TDP-43 rescue
O=C(CCSCCC(=O)NCc1ccc(F)cc1)NCc1ccc(F)cc1	i
CC(=O)c1ccc(C(=O)N2CCc3c([nH]c4ccccc34)C2c2cccc(C)n2)s1 (stereo unspecified)	13µM*
COc1ccc(-n2nc([N+](=O)[O-])c(=NCCc3cccc(C)c3)n2O)cc1	13µM*
CC(O)(c1cccnc1)c1nc(-c2ccc3c(c2)OCO3)cs1 (stereo unspecified)	i
O=C(NCCc1ccccc1)C1CCCN(c2nc3ccccc3s2)C1 (stereo unspecified)	i
CCCCN(CCCC)CC(O)COc1ccc(Br)cc1 (stereo unspecified)	i
COc1ccc(CNC(=O)CCSCc2ccccc2Cl)c(OC)c1	14µM*
COc1ccc(/C=C/C(=O)NC(=S)NNC(=O)c2cccs2)cc1	i
CCOc1cc(-c2nc(C)c(C(C)=O)n2O)ccc1OCC(=O)Nc1ccccc1	11µM*
CC1CC1C(=O)Nc1nc(-c2cccs2)c(-c2cccs2)s1 (stereo unspecified)	11µM*
Cc1nc2cc(NCc3cc([N+](=O)[O-])ccc3O)ccc2n1Cc1ccccc1	i
Cn1nc(C(=O)NNC(=O)c2cccc(Cl)c2)c2ccccc2c1=O	i
COc1ccc(C(=O)c2cc([N+](=O)[O-])ccc2N2CCCC2)cc1	i
O=S(=O)(NCc1ccco1)c1ccc(Cl)cc1Cl	i
CC(C)CNC(=O)COc1ccccc1[N+](=O)[O-]	i
Cc1cnnn1-c1ccc([N+](=O)[O-])cc1	i
CCOc1ccc(N(CC(=O)NC2CCCC2)C(=O)Cn2nnc(-c3ccc(C)o3)n2)cc1	i
Cc1c(/C=N\NC(=O)C2COc3ccccc3O2)c2ccccc2n1C (stereo unspecified)	i
Cc1nc(N2CCN(C)CC2)c2c(C)c(C(=O)Nc3ccc(F)cc3)sc2n1	i
CC1=[N+](CC(=O)c2ccccc2)CCn2cccc21	i
O=C(CSc1n[nH]c(-c2cccnc2)n1)Nc1ccccc1C(F)(F)F	i
Nc1c(Br)c(=O)[nH]c(=O)n1-c1ccc(F)cc1	i
CC(=O)c1cc(C#N)c(N(C)Cc2ccccc2)nc1C	i
O=c1[nH]c2ccccc2nc1/C=C/c1ccc(O)cc1	i
O=C(N/N=C/C(Br)=C\c1ccccc1)c1ccco1	10µM*
SMILES	TDP-43 rescue
CC(=O)OC[C@H]1COc2ccc3ccccc3c2[C@H]1N(C)C(C)=O	i
CC(=O)c1cccc(CN2CCCC(C(=O)c3ccc4c(c3)OCO4)C2)c1 (stereo unspecified)	i
CCOc1ccc(S(=O)(=O)NCC2CCCO2)cc1NC(=O)c1ccccc1F (stereo unspecified)	i
CCOc1ccc(CN2C(=O)c3ccccc3C2C(=O)NC(C)CC)cc1OC (stereo unspecified)	i
COc1cc(OC)cc(-c2cn[nH]c2N)c1	i
O=C(Nc1cc(Cl)cc(Cl)c1)C1C2C=CC3(O2)C1C(=O)N(CCCN1CCOCC1)C3C(=O)NC1CCCCC1 (stereo unspecified)	i
CCOc1ccc(S(=O)(=O)N2CCN(Cc3ccc4c(c3)OCO4)CC2)cc1C	i
COc1ccc(C(C)(O)c2nc(-c3csc4ccccc34)cs2)cc1 (stereo unspecified)	18µM*
Cc1cccc(OCCOc2ccccc2C=C(C#N)C#N)c1	i
COC(=O)CSc1nc(C)cc(C)c1C#N	i
COc1cc(CNCc2ccco2)cc(OC)c1O	i
Cc1onc(-c2ccccc2)c1C(=O)NC(=S)NNC(=O)c1ccco1	i
c1ccc(-c2noc(-c3ccc4c(c3)OCO4)n2)cc1	i
NC(CCc1ccccc1)c1csc(NC(=O)Nc2ccccc2Oc2ccccc2)n1 (stereo unspecified)	i
O=C(Nc1ccc(Cl)cn1)c1ccc(COc2ccccc2Br)o1	11µM*
COc1ccc(C(=O)NNC(=O)c2ccccc2[N+](=O)[O-])cc1	i
O=C(c1ccco1)c1cn(CC(=O)N2CCCc3ccccc32)c2ccccc12	18µM*
O=C(NC(=S)Nc1ccc2c(c1)OCCO2)c1cccc(Br)c1	13µM*
COCCNc1nc(NCc2cccc(OC)c2OC)c2sccc2n1	i
COc1ccccc1OCC(=O)NCCSCc1ccccc1Cl	i
Cc1cc(C)cc(OCC(=O)Nc2ccc3c(c2)OCO3)c1	i
NC(=O)c1nsc(C(=O)N(c2ccccc2)C(C(=O)NCC2CCCO2)c2ccc(F)cc2)c1N (stereo unspecified)	i
O=C(CCl)Nc1cccc(-c2cnc3ccccc3n2)c1	13µM*
O=C(c1cccs1)N1CCN(S(=O)(=O)c2cccs2)CC1	i
COc1ccc(CCNC(=O)C2CCN(C(=O)c3ccccc3C)CC2)cc1	i
Cc1cc(C)cc(C(=O)Nc2nc3ccccc3[nH]2)c1	i
O=C(Cc1ccccc1)NNC(=S)NC(=O)c1cccnc1	i
O=C(/C=C/c1cccc([N+](=O)[O-])c1)NCCc1ccc(F)cc1	i
O=C(Cn1ccc([N+](=O)[O-])n1)NCCc1c[nH]c2ccccc12	i
C=CCn1c(COc2cccc(C)c2)nnc1SCC(=O)c1c[nH]c2c(CC)cccc12	i
